Among the test systems are DU-145 prostate; K-562 leukemia; MALME-3M melanoma; MDA-MB-231 breast; RXF 393 renal; SF-268 CNS; SF-295 CNS; SF-539 CNS; UACC-257 melanoma; M14 melanoma.
Assay in all cases: NCI-60 one-dose screen, 48 h (100 = growth as untreated, 0 = no growth, -100 = all killed)
What all share (settings): 10 µM

Each structure is given as a SMILES string. This is part of a sample that, as a whole, favours compounds with a hit. Of some 83,000 tested, about 20% had one in any assay.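 Each cell line was grown in a 96-well plate and treated with one concentration of compound for 48 hours. Values below 10 were considered active.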 Unmarked numbers belong to inactive results. Active and inactive are the calls of the source.

Take `C=CCn1c(C)nc2cc(Nc3nc(Nc4ccc5nc(C)n(CC=C)c5c4)c4ccccc4n3)ccc21`: the growth in the assay on DU-145 prostate is -96% (active); with K-562 leukemia, -27.7% (active); with MALME-3M melanoma, -68.3% (active); with MDA-MB-231 breast it was -85.8% (active); with RXF 393 renal, -97.4% (active); with SF-268 CNS, -69.8% (active). Further, the growth in the assay with SF-295 CNS is -86.6% (active); with SF-539 CNS, -95.8% (active); with UACC-257 melanoma, -79.8% (active); in the assay on M14 melanoma, -88% (active).

Take `COc1ccc2oc(=O)cc(C(c3ccc[nH]3)c3ccc[nH]3)c2c1`: the growth in the assay with DU-145 prostate was 13.3%; with K-562 leukemia, 4.44% (active); in the assay on MALME-3M melanoma it was 49.6%; in the assay on MDA-MB-231 breast it was 13.2%; in the assay with RXF 393 renal, -31.3% (active); with SF-268 CNS, 18.7%. For the same compound, the growth with SF-295 CNS was 6.39% (active); with SF-539 CNS it was 1.28% (active); in the assay on UACC-257 melanoma it was 32.5%; with M14 melanoma, 8.91% (active).

Regarding `CCCCCCCCCCCCCCCCn1cc[n+](C)c1`, the growth with DU-145 prostate was -100% (active); in the assay with K-562 leukemia, 72.6%; with MALME-3M melanoma it was -73.7% (active); with MDA-MB-231 breast it was -93.9% (active); in the assay on RXF 393 renal, -66.2% (active); in the assay on SF-268 CNS it was -23% (active). Further, the growth in the assay on SF-295 CNS is -39.5% (active); in the assay with SF-539 CNS, -98.6% (active); in the assay with UACC-257 melanoma, -61.1% (active); with M14 melanoma, -77.4% (active).

For the compound `CCc1nn2c(-c3ccccc3)c(-c3cc(OC)c(OC)c(OC)c3)nc2s1`, the growth was 102% with DU-145 prostate; 92.1% with K-562 leukemia; 62.4% with MALME-3M melanoma; 76.8% with MDA-MB-231 breast; 88.9% in the assay with RXF 393 renal; 96% in the assay with SF-268 CNS. Moreover, the growth in the assay on SF-295 CNS was 89.1%; with SF-539 CNS it was 97.3%; in the assay with UACC-257 melanoma, 107%; in the assay with M14 melanoma, 99.1%.

As for `COc1cccc(-c2nnc(COc3ccc(-c4nc5ccc(C)cc5[nH]4)cc3OC)o2)c1`, the growth in the assay with DU-145 prostate was 65.2%; in the assay on K-562 leukemia, 13.5%; in the assay with MALME-3M melanoma, 52.8%; in the assay on MDA-MB-231 breast, 64.5%; in the assay with RXF 393 renal, 85.1%; in the assay on SF-268 CNS it was 101%. The growth in the assay with SF-295 CNS is 99.2%; in the assay with SF-539 CNS it was 57.4%; with UACC-257 melanoma, 97.1%; with M14 melanoma, 53.9%.

In the case of `N=C(N)c1ccc(-c2ccc(-c3ccccc3)s2)cc1F`, the growth in the assay with DU-145 prostate is -95.5% (active); in the assay with K-562 leukemia, -70.8% (active); with MALME-3M melanoma, -76.7% (active); in the assay with MDA-MB-231 breast it was -82.3% (active); with RXF 393 renal, -86.9% (active); with SF-268 CNS it was -84.6% (active). The growth in the assay on SF-295 CNS is -77.9% (active); in the assay on SF-539 CNS, -97.3% (active); in the assay on UACC-257 melanoma, -84.1% (active); with M14 melanoma it was -93.1% (active).

Take `COc1ccc(C2CC(c3ccc(-c4ccccc4)cc3)=NN2c2ccc(S(N)(=O)=O)cc2)cc1` (stereo not given): the growth in the assay on DU-145 prostate was 83.2%; in the assay with K-562 leukemia, 52.7%; in the assay with MALME-3M melanoma, 95.8%; with MDA-MB-231 breast, 69.6%; in the assay with RXF 393 renal it was 73.3%; with SF-268 CNS it was 68%. Further, the growth was 86.5% in the assay on SF-295 CNS, 98.7% in the assay with SF-539 CNS, 82.7% in the assay with UACC-257 melanoma and 89.6% in the assay with M14 melanoma.

Turning to `COCc1cc2c(cc1Br)OCO2`, the growth in the assay with DU-145 prostate was 112%; in the assay on K-562 leukemia it was 107%; in the assay on MALME-3M melanoma, 98.6%; with MDA-MB-231 breast it was 110%; in the assay on RXF 393 renal it was 107%; with SF-268 CNS it was 100%. Further, the growth with SF-295 CNS was 99.1%; with SF-539 CNS, 95.5%; in the assay on UACC-257 melanoma, 101%; with M14 melanoma, 100%.

For the compound `O=[N+]([O-])c1ccc(Br)o1`, the growth in the assay with DU-145 prostate is 101%; in the assay on K-562 leukemia, 106%; with MALME-3M melanoma it was 104%; with MDA-MB-231 breast, 107%; in the assay with RXF 393 renal it was 106%; in the assay with SF-268 CNS it was 95.9%. Moreover, the growth in the assay on SF-295 CNS is 98.8%; in the assay on SF-539 CNS, 98.6%; with UACC-257 melanoma, 110%; in the assay with M14 melanoma, 104%.

For the compound `c1ccc(CNc2nc(Nc3ccc(-c4nc5ccccc5[nH]4)cc3)c3cn[nH]c3n2)cc1`, the growth with DU-145 prostate is 25.5%; with K-562 leukemia, -17% (active); in the assay on MALME-3M melanoma, -23.5% (active); in the assay on MDA-MB-231 breast, -11.1% (active); in the assay with RXF 393 renal, -68.3% (active); in the assay on SF-268 CNS, 22.1%. Besides, the growth in the assay with SF-295 CNS is -44.5% (active); with SF-539 CNS it was 1.69% (active); with UACC-257 melanoma, -33.3% (active); in the assay with M14 melanoma, -34.6% (active).

For the compound `Cc1nc(N)sc1Sc1nc2ccc(Cl)cc2c(=O)n1-c1ccc(Oc2ccccc2)cc1`, the growth was 92.5% in the assay with DU-145 prostate; 74.4% in the assay on K-562 leukemia; 95.1% in the assay on MALME-3M melanoma; 89.3% in the assay with MDA-MB-231 breast; 86.4% in the assay on RXF 393 renal; 107% in the assay with SF-268 CNS. The growth was 67.8% in the assay on SF-295 CNS, 93.4% in the assay on SF-539 CNS, 75.7% with UACC-257 melanoma and 76.6% with M14 melanoma.

As to `C#CCNCCN1C(=O)c2ccc3c4c(ccc(c24)C1=O)C(=O)N(CCNCC#C)C3=O`, the growth is 54.7% with DU-145 prostate; 25% with K-562 leukemia; -12.9% (active) with MALME-3M melanoma; 58% in the assay on MDA-MB-231 breast; 52.1% in the assay with RXF 393 renal; 47.9% in the assay on SF-268 CNS. The growth is 27% with SF-295 CNS, 47.7% in the assay on SF-539 CNS, 14.4% in the assay on UACC-257 melanoma and 32.6% in the assay with M14 melanoma.

Turning to `N#CN1CC[C@H](C(=O)Nc2ncc(-c3ccccc3)s2)C1`, the growth with DU-145 prostate was 0.607% (active); in the assay with K-562 leukemia, 2.31% (active); with MALME-3M melanoma it was -16.4% (active); in the assay with MDA-MB-231 breast, 3.84% (active); in the assay on RXF 393 renal, -45% (active); with SF-268 CNS, 0.182% (active). Also, the growth in the assay on SF-295 CNS was 18.8%; with SF-539 CNS, -16.9% (active); in the assay with UACC-257 melanoma, -8.04% (active); with M14 melanoma it was -7.98% (active).

As to `O=C(O)CN1C(=O)C=CC1=O`, the growth with DU-145 prostate was 104%; with K-562 leukemia, 96.4%; with MALME-3M melanoma, 97.7%; in the assay on MDA-MB-231 breast it was 107%; in the assay on RXF 393 renal, 98.9%; in the assay with SF-268 CNS it was 94.4%. In addition, the growth with SF-295 CNS was 103%; in the assay on SF-539 CNS, 96.2%; in the assay on UACC-257 melanoma, 115%; in the assay with M14 melanoma it was 106%.

(Values after PubChem BioAssay (NCI).)
